Reference: PubChem BioAssay (NCATS)
Inconclusive results are not listed. A number with no mark means an inactive call. The call rests on the fitted dose curve; in most records, active means well fitted inhibition curve with a large enough effect; inconclusive means small, poorly fitted or top-dose-only effect; inactive means flat fitted curve, though single readings scatter. Where a SMILES comes first, the peptide text is derived from it. [ ]: non-standard residue; d: D form. ξ: configuration not given here. ξPhe(βξ-Me) = CC(c1ccccc1)C(N)C(=O)O; GABA = NCCCC(=O)O

molecular target: Calcium and integrin-binding protein 1 (Homo sapiens) (UniProt Q99828); test: Primary qHTS for Identification of Calcium Integrin Binding Protein 1 (CIB1) Competitor (AID 1508620); conditions: CIB1-GST / FITC-alphaIIb peptide fluorescence polarization; series mostly up to 114 µM; activity change, negative = inhibition: at the top concentration;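 further: GST tagged CIB1 binding a fluorescein labelled alphaIIb integrin peptide tracer; top concentration of the series differs between compounds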
Sequence (Q99828 whole entry, looked up): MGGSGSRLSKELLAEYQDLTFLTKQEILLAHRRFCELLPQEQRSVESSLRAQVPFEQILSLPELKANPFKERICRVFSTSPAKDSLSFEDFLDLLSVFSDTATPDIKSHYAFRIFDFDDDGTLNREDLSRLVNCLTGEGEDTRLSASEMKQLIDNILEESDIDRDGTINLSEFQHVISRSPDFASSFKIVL
Outline: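 Fluorescence polarization competition: CIB1-GST (1 uM final) preincubated with compound 15 min at room temperature, then FITC-labeled alphaIIb peptide (100 nM final) added for another 15 min. Polarization read at Ex 480/Em 540.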
On the % scale 0 is the no-effect control and ±100 the full control effect.

Going from C/C=C/C=C/C(O)=C1\C(O)=C(C)C(=O)[C@@]2(C)OC(=O)[C@@](C)(NC(=O)/C=C/C(=O)O)[C@@H]12 to COC(=O)C[C@H]1C(C)(C)[C@H](OC(C)=O)C2CC3=C4CC(=O)O[C@@H](c5ccoc5)[C@]4(C)CCC3[C@@]1(C)C2=O (some centres undefined), the “activity change, negative = inhibition” value falls from -5.19% [at 57.7 µM] to -6.72% [at 57.7 µM].

Going from COc1c2c(c(C)c3c1C(=O)OC3)OC1(C)CC(O)C34OC(OC)(CC(OC(C)=O)C3(C)C1C2)OC4(C)C (centres undefined) to COC(=O)C12CCC(C)C(C)C1C1=CCC3C4(C)CCC(OC(C)=O)C(C)(C)C4CCC3(C)C1(C)CC2 (centres undefined), the “activity change, negative = inhibition” value falls from 4.03% [at 57.7 µM] to 2% [at 57.7 µM].

First: C[C@@H]1C[C@@H](O)[C@@]23CO[C@@H](O)[C@@H]2CCC[C@@H]3[C@@]12C[C@@H](c1ccoc1)OC2=O
Second: C/C1=C\CCC(C)CCO[C@@H]2O[C@H](CO[C@@H]3OC[C@H](O)[C@H](O)[C@H]3OC1=O)[C@@H](O)[C@H](O)[C@H]2O (some centres undefined)
The “activity change, negative = inhibition” value of the first is lower: -12.2% [at 57.7 µM] for the first, -4.14% [at 57.7 µM] for the second.

Going from CC(=O)C=C=C1C(C)(C)CC(O[C@@H]2O[C@H](CO)[C@@H](O)[C@H](O)[C@H]2O)CC1(C)O (some centres undefined) to CC1(CCOC2OC(CO)C(O)C(O)C2O)CCC23OC2(C1)C(O)CC1C(C)(C(=O)O)CCCC13C (centres undefined), the “activity change, negative = inhibition” value falls from 3.62% [at 57.7 µM] to -3.31% [at 57.7 µM].

Going from CC(C)c1ccc(CO)cc1O[C@@H]1O[C@H](CO)[C@@H](O)[C@H](O)[C@H]1O to COc1cc(C2Oc3c(OC)cc(CCCO)cc3C2CO)ccc1O[C@H]1O[C@H](C)[C@@H](O)[C@H](O)[C@@H]1O (some centres undefined), the “activity change, negative = inhibition” value rises from 1.52% [at 57.7 µM] to 2.85% [at 57.7 µM].

Going from CO[C@H]1/C=C/[C@@](C)(O)/C=C/C(=O)O[C@H](C)[C@@H](C)CC/C=C/1C to COC(=O)C[C@H]1[C@]2(C)C3=C(C)[C@H](c4ccoc4)C[C@H]3O[C@@H]2[C@H](OC(C)=O)C2[C@](C)(C(=O)OC)C=CC(=O)[C@@]21C (some centres undefined), the “activity change, negative = inhibition” value falls from 9.27% [at 57.7 µM] to 0.407% [at 57.7 µM].

Compared with CCCCNc1ncc2c(-c3ccc(F)cc3)nn(CC3CCC(N)CC3)c2n1 (centres undefined), CC(C)c1ccc2c(c1)C(=O)CC1[C@@](C)(C(=O)O)CCC[C@]21C (some centres undefined) is lower in “activity change, negative = inhibition” value: -5.27% [at 57.7 µM] for the first, -12.3% [at 57.7 µM] for the second.

First: CC(C)(O)c1ccc2c(c1)C(O)C[C@H]1[C@](C)(C(=O)O)CCC[C@]21C (some centres undefined)
Second: CC1(C)CC2=C3C=CC4C5(C)CCC(O)C(C)(C)C5CCC4(C)C3(C)CCC2(C)C(O)C1 (centres undefined)
The “activity change, negative = inhibition” value of the first is higher: 0.881% [at 57.7 µM] for the first, 0.354% [at 57.7 µM] for the second.

First: C=C1C(=O)OC2/C=C(\CO)CC/C=C(\C=O)CC(OC(=O)CC(C)C)C12 (centres undefined)
Second: C/C=C/c1cc(OC)c2c(c1)[C@@H](C)[C@@H](c1ccc(O)c(OC)c1)O2
The “activity change, negative = inhibition” value of the first is higher: 3.99% [at 57.7 µM] for the first, -4.69% [at 57.7 µM] for the second.

For O=C(OC1C=C(CO)C2C(OC3OC(CO)C(O)C(O)C3O)OC=CC12)c1ccc(O)cc1 (centres undefined), the “activity change, negative = inhibition” value was 5.71% [at 57.7 µM].

Going from CC1(C(=O)O)CCCC2(C)C3CCC4CC3(CCC12)CC4=O (centres undefined) to COc1cc(O)c2c(c1)C1=CC(O)C(O)CC1(C)OC2=O (centres undefined), the “activity change, negative = inhibition” value falls from 3.97% to -0.489%.

Going from Cc1cc(N(C)C)ccc1-c1nc2ccc(-c3nc4ccc(N5CCN(C)CC5)cc4[nH]3)cc2[nH]1 to Cc1ccccc1C#Cc1ccc(CCC(=O)O)cc1, the “activity change, negative = inhibition” value rises from -7.38% to -4.67%.

First: [N-]=[N+]=N[C@]1(CO)O[C@@H](n2ccc(=O)[nH]c2=O)[C@@H](O)[C@@H]1O
Second: COC1C(CO)OC(n2cnc3c(=O)[nH]cnc32)C1O (centres undefined)
The “activity change, negative = inhibition” value of the first is higher: 4.17% for the first, -1.21% for the second.

First: Cc1ccc(S(=O)(=O)c2ccc([N+](=O)[O-])o2)cc1
Second: CC(C)C(NC(=O)c1ccc2ccccc2n1)C(=O)NC(CC(=O)O)C(=O)COc1c(F)cccc1F (centres undefined)
The “activity change, negative = inhibition” value of the first is lower: -19.7% for the first, -5.76% for the second.

With CC[C@H]1OC(=O)[C@H](C)[C@@H](O[C@H]2C[C@@](C)(OC)[C@@H](O)[C@H](C)O2)[C@H](C)[C@@H](O[C@@H]2O[C@H](C)C[C@H](N(C)C)[C@H]2O)[C@](C)(O)C[C@@H](C)C(=O)[C@H](C)[C@H]2OC(=O)O[C@@]21C the “activity change, negative = inhibition” value was 4.73%.

Compared with CC1(C)CC[C@]2(C(=O)O[C@@H]3O[C@H](CO)[C@@H](O)[C@H](O)[C@H]3O)CC[C@]3(C)C(=CCC4[C@@]5(C)CC[C@H](O[C@@H]6O[C@H](C(=O)O)[C@@H](O)[C@H](O[C@@H]7O[C@H](CO)[C@H](O)[C@H](O)[C@H]7O)[C@H]6O)C(C)(C)C5CC[C@]43C)C2C1 (some centres undefined), CC(=O)N[C@H]1[C@H](O[C@H]2CC[C@@]3(C)C(CC[C@]4(C)C3CC=C3[C@@H]5CC(C)(C)CC[C@]5(C(=O)OC5OCC(O)C(O)C5O)CC[C@]34C)C2(C)C)O[C@H](COC2OC(C)C(O)C(OC3OC(C)C(O)C(O)C3O)C2O)[C@@H](O)[C@@H]1O (some centres undefined) is higher in “activity change, negative = inhibition” value: -4.49% [at 30.2 µM] for the first, 0.669% [at 30.2 µM] for the second.

Going from CC1=CC(=O)[C@]2(O[C@@H]3O[C@@H](C)[C@H](O)[C@@H](O)[C@H]3OC(=O)/C=C/c3ccccc3)C=CO[C@@H](O[C@@H]3O[C@H](CO)[C@@H](O)[C@H](O)[C@H]3O)[C@H]12 to CC1(C)CC[C@]2(C(=O)O[C@@H]3O[C@H](CO)[C@@H](O)[C@H](O)[C@H]3O)CC[C@]3(C)C(=CCC4[C@@]5(C)C[C@@H](O)[C@H](O)[C@](C)(C=O)C5CC[C@]43C)[C@@H]2[C@@H]1O (some centres undefined), the “activity change, negative = inhibition” value rises from -4% [at 30.2 µM] to 0.812% [at 30.2 µM].

Compared with C/C=C(\C)C(=O)O[C@H]1[C@@H](O[C@]2(COC(=O)CC(C)C)O[C@H](COC(=O)C(C)CC)[C@@H](OC(C)=O)[C@@H]2O)O[C@H](COC(C)=O)[C@@H](O)[C@@H]1O (some centres undefined), CC(C)=CCC[C@](C)(O)[C@H]1CC[C@]2(C)[C@@H]1[C@H](O)CC1[C@@]3(C)CC[C@H](O)C(C)(C)C3[C@@H](O[C@@H]3O[C@H](CO)[C@@H](O)[C@H](O)[C@H]3O[C@@H]3OC[C@@H](O)[C@H](O)[C@H]3O)C[C@]12C (some centres undefined) is lower in “activity change, negative = inhibition” value: 0.408% [at 30.2 µM] for the first, -1.67% [at 30.2 µM] for the second.

Compared with CC1NC(=O)CCCNC(=O)C(Cc2c[nH]c3ccccc23)NC(=O)C(C)NC(=O)C(C(C)C)NC(=O)C(C(C)c2ccccc2)NC(=O)C(C(C)C)NC1=O (stereo not drawn) (cyclo([GABA]AV[ξPhe(βξ-Me)]VAW); configuration not given here), C[C@@H]1O[C@@H](O[C@H]2[C@@H](OC(=O)[C@]34CCC(C)(C)CC3C3=CCC5[C@@]6(C)C[C@H](O)[C@H](O[C@@H]7O[C@H](C(=O)O)[C@@H](O)[C@H](O)[C@H]7O)[C@@](C)(C(=O)O)C6CC[C@@]5(C)[C@]3(C)CC4)OC[C@H](O)[C@@H]2O)[C@H](O)[C@H](O)[C@H]1O[C@@H]1OC[C@@H](O)[C@H](O)[C@H]1O (some centres undefined) is higher in “activity change, negative = inhibition” value: -3.31% [at 30.2 µM] for the first, 0.0144% [at 30.2 µM] for the second.

First: CC1OC(O[C@H]2CC[C@@]3(C)C(CC[C@]4(C)C3CC=C3C5CC(C)(C)CC[C@]5(C(=O)OC5OC(CO)C(OC6OC(COC7OCC(O)C(O)C7O)C(O)C(O)C6O)C(O)C5O)CC[C@]34C)C2(C)C)C(O)C(O)C1OC1OCC(OC2OCC(O)C(O)C2O)C(O)C1O (some centres undefined)
Second: C[C@@H]1O[C@@H](O[C@H]2[C@H](O[C@H]3CC[C@@]4(C)C(CC[C@]5(C)C4CC=C4[C@@H]6CC(C)(C)CC[C@]6(C(=O)O[C@@H]6OC[C@H](O)[C@H](O)[C@H]6O[C@@H]6O[C@@H](C)[C@H](O[C@@H]7O[C@H](CO)[C@@H](O)[C@H](O)[C@H]7O)[C@H](O)[C@H]6O)[C@H](O)C[C@]45C)C3(C)C)O[C@H](CO)[C@@H](O[C@@H]3OC[C@@H](O)[C@H](O)[C@H]3O)[C@@H]2O)[C@H](O)[C@H](O)[C@H]1O (some centres undefined)
The activity change, negative = inhibition of the first is lower: -11.1% [at 12.4 µM] for the first, -1.57% [at 12.4 µM] for the second.

In the case of C[C@@H]1O[C@@H](O[C@H]2[C@H](OC(=O)[C@]34CCC(C)(C)C[C@H]3C3=CCC5[C@@]6(C)C[C@H](O)[C@H](O[C@@H]7O[C@H](CO)[C@@H](O)[C@H](O)[C@H]7O)[C@@](C)(CO)C6[C@H](O)C[C@@]5(C)[C@]3(C)CC4)OC[C@H](O)[C@@H]2O)[C@H](O)[C@H](O)[C@H]1O[C@@H]1OC[C@@H](O)[C@H](O[C@@H]2OC[C@](O)(CO)[C@H]2O)[C@H]1O (some centres undefined), the activity change, negative = inhibition was 3.34% [at 12.4 µM].
